The record followed here is ChEMBL document CHEMBL1961873, “Compounds: GSK PKIS; Assays: Nanosyn kinase panel” (2012).

The target in the first test is Death-associated protein kinase 1 (Homo sapiens) (UniProt P53355). As to conditions: at 1 µM.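 Note: each value is a mean inhibition figure.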
Chain of Death-associated protein kinase 1 (Homo sapiens) (P53355 whole entry, looked up): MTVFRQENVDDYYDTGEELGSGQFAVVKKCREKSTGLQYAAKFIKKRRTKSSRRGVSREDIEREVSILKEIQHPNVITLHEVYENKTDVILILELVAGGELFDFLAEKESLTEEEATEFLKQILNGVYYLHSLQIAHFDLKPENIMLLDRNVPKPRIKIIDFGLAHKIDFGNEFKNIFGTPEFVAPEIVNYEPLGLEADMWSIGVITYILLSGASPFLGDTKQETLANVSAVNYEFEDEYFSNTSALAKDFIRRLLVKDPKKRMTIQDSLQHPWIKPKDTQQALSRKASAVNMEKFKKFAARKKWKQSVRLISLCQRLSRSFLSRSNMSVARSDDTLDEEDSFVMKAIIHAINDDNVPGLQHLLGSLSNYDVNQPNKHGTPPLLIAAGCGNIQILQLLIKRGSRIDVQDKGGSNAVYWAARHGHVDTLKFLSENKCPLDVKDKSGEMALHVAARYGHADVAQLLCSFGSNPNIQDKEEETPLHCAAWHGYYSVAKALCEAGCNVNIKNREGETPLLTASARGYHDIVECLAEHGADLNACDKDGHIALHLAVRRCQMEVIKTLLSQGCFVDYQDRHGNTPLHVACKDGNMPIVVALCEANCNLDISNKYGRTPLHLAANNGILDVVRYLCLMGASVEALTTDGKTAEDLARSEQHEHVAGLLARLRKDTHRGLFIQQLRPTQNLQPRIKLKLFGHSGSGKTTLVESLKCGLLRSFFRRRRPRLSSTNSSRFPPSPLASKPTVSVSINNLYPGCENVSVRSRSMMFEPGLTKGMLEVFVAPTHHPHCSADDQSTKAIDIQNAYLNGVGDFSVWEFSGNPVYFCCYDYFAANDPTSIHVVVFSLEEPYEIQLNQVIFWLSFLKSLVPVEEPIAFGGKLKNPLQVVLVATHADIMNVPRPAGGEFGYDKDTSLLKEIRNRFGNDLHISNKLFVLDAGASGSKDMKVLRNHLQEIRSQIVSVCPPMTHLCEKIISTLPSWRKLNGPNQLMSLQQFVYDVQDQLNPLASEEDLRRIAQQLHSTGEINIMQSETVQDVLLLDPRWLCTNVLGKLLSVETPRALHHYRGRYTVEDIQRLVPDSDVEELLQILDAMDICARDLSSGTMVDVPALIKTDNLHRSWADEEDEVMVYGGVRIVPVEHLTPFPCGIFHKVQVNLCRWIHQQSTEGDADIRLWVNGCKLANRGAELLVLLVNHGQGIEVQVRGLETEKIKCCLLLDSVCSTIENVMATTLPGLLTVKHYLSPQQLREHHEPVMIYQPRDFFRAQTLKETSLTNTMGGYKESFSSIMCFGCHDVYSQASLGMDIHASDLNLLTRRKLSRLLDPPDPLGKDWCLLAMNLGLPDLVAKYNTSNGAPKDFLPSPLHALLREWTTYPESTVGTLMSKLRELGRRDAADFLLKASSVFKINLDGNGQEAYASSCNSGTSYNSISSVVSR
As for `CCn1c(-c2nonc2N)nc2c(C#CCN)ncc(OCCCN)c21`, the inhibition was -3.38%.

For `NS(=O)(=O)c1ccc(N/C=C2\C(=O)Nc3ccc4ncsc4c32)cc1`, the inhibition turned out to be 9.33%.

Turning to `COc1cc(C=NNc2ncnc3c2cnn3Cc2ccccc2)ccc1O`, the inhibition was -3.68%.

Take `Fc1ccc(-c2ncn(C3CCNCC3)c2-c2ccnc(Oc3ccccc3)n2)cc1`: the inhibition was -1.87%.

As to `COc1cc2c(cc1Nc1nc(Nc3ccsc3C(N)=O)c3cc[nH]c3n1)N(C(=O)CN(C)C)CCC2`, the inhibition was determined as 4.14%.

For the compound `COc1cccc(-n2ncc3c(N/N=C/c4ccncc4)ncnc32)c1`, the inhibition was 4.53%.

As for `CCn1c(-c2nonc2N)nc2c(C#CC(C)(C)O)nc(O[C@@H](CN)c3ccccc3)cc21`, the inhibition was found to be 2.31%.

For the compound `NC(=O)c1sc(-n2cnc3cc(C(F)(F)F)ccc32)cc1OCc1ccccc1Br`, the inhibition turned out to be 0%.

Regarding `NS(=O)(=O)c1ccc(-c2ccc3c(NC(=O)C4CC4)n[nH]c3c2)cc1`, the inhibition stood at 4.32%.

Turning to `Nc1nonc1-c1nc2cnccc2n1C1CCCCC1`, the inhibition was -1.97%.

`Cc1cc(-c2ccco2)cc(C)c1/C=C/c1cncc(-c2nn[nH]n2)c1`: the inhibition is 0.04%.

`CCn1c(-c2nonc2N)nc2c(C#CC(C)(C)O)ncc(OC[C@@H]3CCCN3)c21`: the inhibition is 0.89%.

In the case of `COc1cccc(COc2cc(-n3cnc4ccccc43)sc2C(N)=O)c1`, the inhibition came to 1.02%.

For `CCn1c(-c2nonc2N)nc2c(C#CC(C)(C)O)ncc(OCC3CCNCC3)c21`, the inhibition came out at 1.75%.

In a further test the target is T1, Serine/threonine-protein kinase DCLK2 (Homo sapiens) (UniProt Q8N568).
T1 sequence (whole entry): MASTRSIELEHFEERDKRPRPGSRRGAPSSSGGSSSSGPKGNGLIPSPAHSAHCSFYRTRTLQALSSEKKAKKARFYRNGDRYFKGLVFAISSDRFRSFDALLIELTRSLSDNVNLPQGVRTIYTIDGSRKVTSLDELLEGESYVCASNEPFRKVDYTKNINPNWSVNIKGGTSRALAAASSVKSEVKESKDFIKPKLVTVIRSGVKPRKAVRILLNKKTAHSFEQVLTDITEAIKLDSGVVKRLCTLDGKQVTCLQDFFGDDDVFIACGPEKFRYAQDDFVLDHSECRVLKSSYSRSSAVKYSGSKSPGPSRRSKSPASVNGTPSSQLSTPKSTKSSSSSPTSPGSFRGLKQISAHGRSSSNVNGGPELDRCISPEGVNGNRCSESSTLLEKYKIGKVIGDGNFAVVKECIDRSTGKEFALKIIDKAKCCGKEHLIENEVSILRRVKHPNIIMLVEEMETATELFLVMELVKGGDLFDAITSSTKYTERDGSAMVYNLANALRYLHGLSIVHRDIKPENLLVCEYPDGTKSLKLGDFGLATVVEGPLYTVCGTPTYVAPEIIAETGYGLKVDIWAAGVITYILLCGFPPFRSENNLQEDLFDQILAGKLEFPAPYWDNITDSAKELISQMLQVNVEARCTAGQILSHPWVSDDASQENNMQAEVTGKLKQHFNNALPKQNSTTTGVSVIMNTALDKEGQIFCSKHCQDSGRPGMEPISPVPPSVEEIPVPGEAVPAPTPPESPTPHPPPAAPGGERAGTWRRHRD
As to conditions: at 0.1 µM.
Take `CCn1c(-c2nonc2N)nc2c(C#CCN)ncc(OCCCN)c21`: the inhibition was -0.93%.

In the case of `NS(=O)(=O)c1ccc(N/C=C2\C(=O)Nc3ccc4ncsc4c32)cc1`, the inhibition is 0.08%.

For `COc1cc(C=NNc2ncnc3c2cnn3Cc2ccccc2)ccc1O`, the inhibition is -3.6%.

Regarding `Fc1ccc(-c2ncn(C3CCNCC3)c2-c2ccnc(Oc3ccccc3)n2)cc1`, the inhibition was -4.56%.

For `COc1cc2c(cc1Nc1nc(Nc3ccsc3C(N)=O)c3cc[nH]c3n1)N(C(=O)CN(C)C)CCC2`, the inhibition was -2.25%.

In the case of `COc1cccc(-n2ncc3c(N/N=C/c4ccncc4)ncnc32)c1`, the inhibition was 2.42%.

In the case of `CCn1c(-c2nonc2N)nc2c(C#CC(C)(C)O)nc(O[C@@H](CN)c3ccccc3)cc21`, the inhibition was 6.73%.

Take `NC(=O)c1sc(-n2cnc3cc(C(F)(F)F)ccc32)cc1OCc1ccccc1Br`: the inhibition is -1.23%.

Consider `NS(=O)(=O)c1ccc(-c2ccc3c(NC(=O)C4CC4)n[nH]c3c2)cc1`, for which the inhibition stood at 0.37%.

As to `Nc1nonc1-c1nc2cnccc2n1C1CCCCC1`, the inhibition was -0.3%.

As to `Cc1cc(-c2ccco2)cc(C)c1/C=C/c1cncc(-c2nn[nH]n2)c1`, the inhibition was -1.22%.

`CCn1c(-c2nonc2N)nc2c(C#CC(C)(C)O)ncc(OC[C@@H]3CCCN3)c21`: the inhibition is -1.55%.

For the compound `COc1cccc(COc2cc(-n3cnc4ccccc43)sc2C(N)=O)c1`, the inhibition was -0.3%.

Regarding `CCn1c(-c2nonc2N)nc2c(C#CC(C)(C)O)ncc(OCC3CCNCC3)c21`, the inhibition was -3.05%.

In another test the target is T1, Serine/threonine-protein kinase DCLK2 (Homo sapiens). Particulars: at 1 µM.
As for `CCn1c(-c2nonc2N)nc2c(C#CCN)ncc(OCCCN)c21`, the inhibition was -0.65%.

`NS(=O)(=O)c1ccc(N/C=C2\C(=O)Nc3ccc4ncsc4c32)cc1`: the inhibition was found to be 5.55%.

On to `COc1cc(C=NNc2ncnc3c2cnn3Cc2ccccc2)ccc1O`, for which the inhibition was -3.02%.

In the case of `Fc1ccc(-c2ncn(C3CCNCC3)c2-c2ccnc(Oc3ccccc3)n2)cc1`, the inhibition is -2.43%.

Take `COc1cc2c(cc1Nc1nc(Nc3ccsc3C(N)=O)c3cc[nH]c3n1)N(C(=O)CN(C)C)CCC2`: the inhibition was 0.34%.

Consider `COc1cccc(-n2ncc3c(N/N=C/c4ccncc4)ncnc32)c1`, for which the inhibition came to 1.8%.

As to `CCn1c(-c2nonc2N)nc2c(C#CC(C)(C)O)nc(O[C@@H](CN)c3ccccc3)cc21`, the inhibition is 18.5%.

For the compound `NC(=O)c1sc(-n2cnc3cc(C(F)(F)F)ccc32)cc1OCc1ccccc1Br`, the inhibition came to 2.52%.

For the compound `NS(=O)(=O)c1ccc(-c2ccc3c(NC(=O)C4CC4)n[nH]c3c2)cc1`, the inhibition worked out at 0.39%.

Regarding `Nc1nonc1-c1nc2cnccc2n1C1CCCCC1`, the inhibition amounted to 1.52%.

In the case of `Cc1cc(-c2ccco2)cc(C)c1/C=C/c1cncc(-c2nn[nH]n2)c1`, the inhibition was 0.25%.

Consider `CCn1c(-c2nonc2N)nc2c(C#CC(C)(C)O)ncc(OC[C@@H]3CCCN3)c21`, for which the inhibition was determined as 2.93%.

As for `COc1cccc(COc2cc(-n3cnc4ccccc43)sc2C(N)=O)c1`, the inhibition is 0.3%.

In the case of `CCn1c(-c2nonc2N)nc2c(C#CC(C)(C)O)ncc(OCC3CCNCC3)c21`, the inhibition is -1.26%.

For a further test, the target named is MAP kinase-activated protein kinase 2 (Homo sapiens) (UniProt P49137). Particulars: at 0.1 µM.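 Note: figures are mean inhibition values.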
Chain of MAP kinase-activated protein kinase 2 (Homo sapiens) (P49137 whole entry, looked up): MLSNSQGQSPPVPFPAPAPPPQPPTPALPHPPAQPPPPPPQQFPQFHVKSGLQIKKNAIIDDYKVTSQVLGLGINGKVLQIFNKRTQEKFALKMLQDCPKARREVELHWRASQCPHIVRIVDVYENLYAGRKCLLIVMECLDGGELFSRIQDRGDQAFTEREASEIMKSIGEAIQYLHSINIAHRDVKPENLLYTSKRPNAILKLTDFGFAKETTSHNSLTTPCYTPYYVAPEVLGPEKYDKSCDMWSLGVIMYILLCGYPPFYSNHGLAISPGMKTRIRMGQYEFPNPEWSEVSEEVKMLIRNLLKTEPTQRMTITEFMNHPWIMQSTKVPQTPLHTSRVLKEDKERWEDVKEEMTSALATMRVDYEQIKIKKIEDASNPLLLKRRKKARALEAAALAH
In the case of `CCn1c(-c2nonc2N)nc2c(C#CCN)ncc(OCCCN)c21`, the inhibition was -0.73%.

`NS(=O)(=O)c1ccc(N/C=C2\C(=O)Nc3ccc4ncsc4c32)cc1`: the inhibition is 2.68%.

Take `COc1cc(C=NNc2ncnc3c2cnn3Cc2ccccc2)ccc1O`: the inhibition was -2.2%.

For `Fc1ccc(-c2ncn(C3CCNCC3)c2-c2ccnc(Oc3ccccc3)n2)cc1`, the inhibition turned out to be 0.07%.

Take `COc1cc2c(cc1Nc1nc(Nc3ccsc3C(N)=O)c3cc[nH]c3n1)N(C(=O)CN(C)C)CCC2`: the inhibition was -0.32%.

Turning to `COc1cccc(-n2ncc3c(N/N=C/c4ccncc4)ncnc32)c1`, the inhibition came out at 2.5%.

Take `CCn1c(-c2nonc2N)nc2c(C#CC(C)(C)O)nc(O[C@@H](CN)c3ccccc3)cc21`: the inhibition is -0.97%.

As for `NC(=O)c1sc(-n2cnc3cc(C(F)(F)F)ccc32)cc1OCc1ccccc1Br`, the inhibition was determined as 0.61%.

As for `NS(=O)(=O)c1ccc(-c2ccc3c(NC(=O)C4CC4)n[nH]c3c2)cc1`, the inhibition came out at 1.09%.

Consider `Nc1nonc1-c1nc2cnccc2n1C1CCCCC1`, for which the inhibition is -1.18%.

In the case of `Cc1cc(-c2ccco2)cc(C)c1/C=C/c1cncc(-c2nn[nH]n2)c1`, the inhibition came out at 0.52%.

Consider `CCn1c(-c2nonc2N)nc2c(C#CC(C)(C)O)ncc(OC[C@@H]3CCCN3)c21`, for which the inhibition was -0.56%.

Regarding `COc1cccc(COc2cc(-n3cnc4ccccc43)sc2C(N)=O)c1`, the inhibition is -0.08%.

As to `CCn1c(-c2nonc2N)nc2c(C#CC(C)(C)O)ncc(OCC3CCNCC3)c21`, the inhibition turned out to be 0.79%.
